This passage reports inhibition of aggregation, nuclei count and inhibition results from PubChem BioAssay.

SMILES strings stand for the structures. The source made the active and inactive calls.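 How the source made its calls, unless noted: active means visually confirmed hit in the image check and inhibition above 20%; inconclusive means visually confirmed hit but inhibition not above 20%; inactive means no visual hit in the image check.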

One experiment can be described thus: inhibitors of mutant huntingtin aggregation, primary screen, imaging, exon1htt(103Q)mCFP cells, high-content imaging (AID 483;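 active means visual image review flags a hit and inhibition of aggregation exceeds 20%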;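 further: compound exposure lasted 3 days before fixation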;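 on nuclei count: percent of the per-plate median nuclei count of sample wells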). As to conditions: exon1htt(103Q)mCFP cell line, aggregate imaging, at 2 µM; inhibition of aggregation: stronger effect = higher value; nuclei count: measured here: cell count, toxicity.
On to `CCS(=O)(=O)N1CCC(C(=O)NC2CCCCCCC2)CC1`, for which the inhibition of aggregation is -9.5% (inactive) and the nuclei count is 104%.

As for `Cc1occc1C(=O)Nc1nnc(C2CCCCC2)s1`, the nuclei count stood at 108% and the inhibition of aggregation is -8.9% (inactive).

Consider `NC(=O)c1ccccc1NC(=O)CN1CCOCC1`, for which the nuclei count worked out at 124% and the inhibition of aggregation is -45.9% (inactive).

With `CCOC(=O)C(CC)n1nc(C)n2c(cc3sccc32)c1=O` (stereo not given), the inhibition of aggregation is 14.3% (inactive) and the nuclei count was 110%.

For the compound `Cc1ccc(-c2noc(CCC(=O)N3CCN(c4cccc(C(F)(F)F)c4)CC3)n2)cc1`, the nuclei count was found to be 95.8% and the inhibition of aggregation is -10.2% (inactive).

Turning to `Cc1cc(Br)ccc1NC(=O)CNC(=O)CSc1n[nH]c(N)n1`, the nuclei count is 74.3% and the inhibition of aggregation was -13.4% (inactive).

`O=C(C1CCCN(S(=O)(=O)c2cnc[nH]2)C1)N1CCN(c2ccc(Cl)cc2)CC1` (stereo not given): the inhibition of aggregation is -31.8% (inactive) and the nuclei count came out at 103%.

Consider `Cc1ccc(CCSCC(=O)O)cn1`, for which the inhibition of aggregation was 1.9% (inactive) and the nuclei count was 90%.

Take `CCCc1nnc(NC(=O)CCC(=O)N2CCN(CCOc3ccc(C)cc3)CC2)s1`: the inhibition of aggregation was -0.2% (inactive) and the nuclei count is 89.5%.

On to `CN1CCC(NC(=O)c2cccs2)CC1`, for which the inhibition of aggregation is -27.2% (inactive) and the nuclei count worked out at 88.6%.

Another experiment can be described thus: inhibitors of E-selectin induction by TNFa, primary screen, imaging, HUVEC, immunofluorescence, MLSMR starter and 10KST1 sets (AID 487).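 On inhibition: signal is fraction of cell area covered by stained E-selectin grains.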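 On nuclei count: 100% = median nuclei count of all wells on the same plate.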 To be noted: HUVEC TNFalpha-induced E-selectin immunofluorescence imaging, at 2 µM; inhibition: stronger effect = higher value; nuclei count: measured here: cell number, toxicity.
A word on the inhibition: it is the change of the read-out against control, counted positive when it falls. Regarding `CC(C)(C)NC(=O)CSc1nnc(-c2ccccn2)n1-c1ccccc1`, the inhibition is -36.6% (inactive) and the nuclei count came to 122%.

On to `O=C(COC(=O)c1cncc(Br)c1)NCCC1=CCCCC1`, for which the inhibition was -26.8% (inactive) and the nuclei count stood at 116%.

`COc1ccc(S(=O)(=O)Nc2ccccc2OC)cc1C`: the inhibition was -26.6% (inactive) and the nuclei count worked out at 110%.

On to `Nc1nc2n(n1)C(c1cccc(Br)c1)CC(c1ccc(F)cc1)N2` (stereo not given), for which the inhibition was -59% (inactive) and the nuclei count was 102%.

Consider `O=C(NC1CCCCC1)N(Cc1ccccc1)Cc1ccco1`, for which the nuclei count came out at 128% and the inhibition is -214% (inactive).

As for `O=C(O)CCn1[nH]c(=O)ccc1=O`, the nuclei count was determined as 84.3% and the inhibition is -3% (inactive).

For `COc1ccc(C(=O)Nc2ccccc2C(=O)NCCN2CCOCC2)cc1`, the inhibition is -23.5% (inactive) and the nuclei count turned out to be 103%.

In the case of `CCc1ccccc1NC(=O)CCc1nc(-c2ccc(C)cc2)no1`, the nuclei count came to 86.3% and the inhibition was 14.1% (inactive).

`Cc1cc(NS(=O)(=O)c2ccc(NC(=O)Nc3ccc4c(c3)OCO4)cc2)no1`: the inhibition was -96.1% (inactive) and the nuclei count was determined as 112%.

Consider `CCOC(=O)c1ccc(NC(=O)CSCc2ccco2)cc1`, for which the inhibition was -4.5% (inactive) and the nuclei count was found to be 97.2%.

Take `Cc1cc(NC(=O)CSc2nccn2-c2ccc(F)cc2)no1`: the nuclei count amounted to 114% and the inhibition is -184% (inactive).

Take `O=C(COC(=O)C1CC1)c1c[nH]c2ccccc12`: the inhibition is -24.9% (inactive) and the nuclei count came to 103%.

On to `O=C(CCS(=O)(=O)c1cccc2nonc12)Nc1cccc2c1CCCC2`, for which the inhibition is -14% (inactive) and the nuclei count stood at 114%.

On to `COc1cccc(NC(=O)N(Cc2ccco2)C(C)c2cccs2)c1` (stereo not given), for which the inhibition is -52.3% (inactive) and the nuclei count is 114%.

For the compound `Cc1csc2ncc(C(=O)N3CCc4ccccc43)c(=O)n12`, the inhibition is 10% (inactive) and the nuclei count stood at 110%.

On to `c1ccc(-c2ccccc2OCCn2cncn2)cc1`, for which the nuclei count was 111% and the inhibition is -63.6% (inactive).

Take `COc1ccc(NC(=O)CN(c2ccc(C)cc2)S(C)(=O)=O)c(OC)c1`: the inhibition was -180% (inactive) and the nuclei count was 139%.

For the compound `O=C(OCC(=O)N1CCCC1)c1ccccc1OCc1ccccc1`, the nuclei count is 123% and the inhibition is -42.5% (inactive).

Regarding `Cc1cc(NS(=O)(=O)c2ccc(NC(=O)COc3ccccc3C(C)C)cc2)no1`, the inhibition was -2.6% (inactive) and the nuclei count was determined as 116%.

In the case of `CCN(CC)c1ccc(NC(=O)CN2CCN(CC(=O)Nc3ccccc3F)CC2)cc1`, the inhibition was -45.9% (inactive) and the nuclei count was determined as 113%.

As for `COc1cc2[nH]c(=O)c(C(=O)NCCCN3CCCCC3)c(O)c2cc1OC`, the inhibition is 15.9% (inactive) and the nuclei count turned out to be 108%.

`Cn1c(NC(=O)c2ccccc2NC(=O)C(C)(C)C)nc2ccccc21`: the inhibition was -10.7% (inactive) and the nuclei count turned out to be 126%.

Turning to `O=c1[nH]c2sc3c(c2c2nncn12)CCCC3`, the nuclei count stood at 111% and the inhibition was -112% (inactive).

Turning to `Cc1nnc(SCC(=O)NCCN2C(=O)CSC2=O)s1`, the inhibition is -195% (inactive) and the nuclei count is 125%.

As to `Cc1ccc(-c2nn(C)c(=O)c3ccccc23)cc1S(=O)(=O)NCCN1CCOCC1`, the nuclei count worked out at 113% and the inhibition was -24.7% (inactive).

For `COc1cccc(Oc2cn[nH]c2-c2ccc(O)cc2O)c1`, the nuclei count is 101% and the inhibition is -104% (inactive).

Consider `COc1ccc(CCNC(=O)CCN2C(=O)C3CC=CCC3C2=O)cc1OC` (stereo not given), for which the inhibition was -53.4% (inactive) and the nuclei count worked out at 103%.

Take `c1ccc(-c2nnc(-c3ccco3)n2-c2ccccc2)cc1`: the inhibition is -75.9% (inactive) and the nuclei count was 126%.

On to `CCCCCCC1/C(=N/O)CCC1C(=O)OC` (stereo not given), for which the inhibition is -54.1% (inactive) and the nuclei count worked out at 127%.

In the case of `CCOc1ccc2[nH]c(=O)c(C(c3nnnn3Cc3ccco3)N3CCC(C)CC3)cc2c1` (stereo not given), the nuclei count came to 82.3% and the inhibition is -65.3% (inactive).
